This is an account of results in the OligoGym collection.
Also: reference of the scale not given here.

In the first assay the target is PTGFRN. The assay can be described thus: pooled miR-30 sensor sort-seq; sequence = guide strand. The conditions noted are these: shRNA.
TTGGTCTGAAGGCTGGACGTTC: the sensor-assay potency score (higher = more potent) is -0.683.

Turning to TTTCTTTGCTAACATCCCGAAC, the sensor-assay potency score (higher = more potent) is -1.24.

As to TTTAGTGTAACACACTTTGTTT, the sensor-assay potency score (higher = more potent) was -0.905.

With TTGAACATTTGTAGTGGCCTTG, the sensor-assay potency score (higher = more potent) is -0.0806.

With TTAAATATAGGACCTGAGGTTT, the sensor-assay potency score (higher = more potent) is -1.13.

On to TATTTTAGCGTCCAGTCCCCGT, for which the sensor-assay potency score (higher = more potent) was -1.12.

Consider TTTTCTTGGATTTCCTGCCAGT, for which the sensor-assay potency score (higher = more potent) was -0.278.

In a further assay the target is PTGFR. The description is as above. To be noted: shRNA.
Turning to TGCACAACAATGAAACACCAAG, the sensor-assay potency score (higher = more potent) is -1.45.

For TTGTGTTTGAAAGAAGCGCAGC, the sensor-assay potency score (higher = more potent) is -0.804.

With TTTTATAGTCTCGATGTCCAAG, the sensor-assay potency score (higher = more potent) was -0.668.

Consider TTTGTGACTCCAATACACCGCT, for which the sensor-assay potency score (higher = more potent) was -0.161.

TTTAATGGAACTAAGCTCCCAA yielded a sensor-assay potency score (higher = more potent) of 0.844.

As for TTGTAGAAACACCAGGTCCTCG, the sensor-assay potency score (higher = more potent) is -0.683.

In the case of TTGACTGGCAAGCTTATAGAGA, the sensor-assay potency score (higher = more potent) is -0.966.

Regarding TTTGACAAATTTCAAAACCTGA, the sensor-assay potency score (higher = more potent) is -0.803.

With TCTGTGTTGTAGAAACACCAGG, the sensor-assay potency score (higher = more potent) is -1.29.

In turn, TTGCACAACAATGAAACACCAA gave a sensor-assay potency score (higher = more potent) of 0.0591.

In turn, TTTGATGTCTTCTGTGTTGTAG came in with a sensor-assay potency score (higher = more potent) of 0.583.

In the case of TAACTAACTGAAATATTGCCAA, the sensor-assay potency score (higher = more potent) was -0.195.

A further assay deals with PTH2R. The assay is described as above. To be noted: shRNA.
For the sequence TTTCAGCACAAGGACAATCTGC, the sensor-assay potency score (higher = more potent) is -0.513.

Regarding TTTAGATCCTAATTGCTCCTAT, the sensor-assay potency score (higher = more potent) worked out at 0.713.

As to TAGAACTCTAACCGTATTCAGA, the sensor-assay potency score (higher = more potent) was -0.533.

Take TAGAATATCATCTCCCTGCCTC: the sensor-assay potency score (higher = more potent) is -0.315.

Turning to TAGCTGCTAAGATCGGTGCTTG, the sensor-assay potency score (higher = more potent) was -0.715.

Turning to TAAATAAACATCACAACAGCAA, the sensor-assay potency score (higher = more potent) is -0.154.

For TAGTGCAATGCAATCGTCTGAA, the sensor-assay potency score (higher = more potent) was -0.115.

In the case of TTTGCCAGAGATAAGCACCATG, the sensor-assay potency score (higher = more potent) was -0.588.

As for TAAACTACTCCATTGACACTTG, the sensor-assay potency score (higher = more potent) is -0.214.

As to TAAGCTGTGCATAAAATCCCAT, the sensor-assay potency score (higher = more potent) is -0.0361.

For the sequence TTAAGTAACACCTTAACTGAAT, the sensor-assay potency score (higher = more potent) is -1.01.

For the sequence TATATTGTGATTTGTCCACAGA, the sensor-assay potency score (higher = more potent) is -0.718.

A further assay concerns the target PTPN7. The description is as above. To be noted: shRNA.
Take TTTGTCTGTCATAAATGCCAGC: the sensor-assay potency score (higher = more potent) is -0.867.

TTCTTCTTCCAGTTGCTTGGGG registered a sensor-assay potency score (higher = more potent) of 0.0231.

As to TTCTCCTCGGGCTTTCAGCTGT, the sensor-assay potency score (higher = more potent) was -0.819.

Turning to TAGACAGACACGGCTCTGGGGA, the sensor-assay potency score (higher = more potent) is -0.764.

ATTGATGTAATCTCCGTCCTCC displayed a sensor-assay potency score (higher = more potent) of 0.571.

TAGAACAGGAAACTGAAGCTCA gave a sensor-assay potency score (higher = more potent) of 0.0685.

Consider TAGTGGACACATTTCTCCTTGC, for which the sensor-assay potency score (higher = more potent) was -0.219.

TTGGCATTGATGTAATCTCCGT: the sensor-assay potency score (higher = more potent) was -0.978.

On to TTGTCCTTACTGCTGCTGCTTC, for which the sensor-assay potency score (higher = more potent) is -0.729.
